Laboratory results from PubChem BioAssay AID886 (National Center for Advancing Translational Sciences (NCATS), 2007).
Several values for one entry are separate records, joined by “and”; a condition that tells them apart may be missing. Equal entries are not always repeated. Hit rate of the full screen: of about 73,000 compounds, about 2,500 (3.4%) were called active. Where a call stands in place of a potency, no number is given. Roughly 7% stayed inconclusive and do not appear here. The sample holds actives, similar compounds and a random draw of the others, so the mix is not that of the screen. A number with no mark means an inactive call. The call rests on the fitted dose curve; in most records, active means well fitted inhibition curve with a large enough effect; inconclusive means small, poorly fitted or top-dose-only effect; inactive means no such curve, though single readings can be large or run the other way.

The compounds below were run against 3-hydroxyacyl-CoA dehydrogenase type-2 (Homo sapiens) (UniProt Q99714) (assay: qHTS Assay for Inhibitors of HADH2 (Hydroxyacyl-Coenzyme A Dehydrogenase, Type II)). Details: recombinant HADH2, NADH fluorescence, beta-hydroxybutyryl-CoA; series mostly up to 57.1 µM.
3-hydroxyacyl-CoA dehydrogenase type-2 (Homo sapiens), sequence (Q99714 whole entry, looked up): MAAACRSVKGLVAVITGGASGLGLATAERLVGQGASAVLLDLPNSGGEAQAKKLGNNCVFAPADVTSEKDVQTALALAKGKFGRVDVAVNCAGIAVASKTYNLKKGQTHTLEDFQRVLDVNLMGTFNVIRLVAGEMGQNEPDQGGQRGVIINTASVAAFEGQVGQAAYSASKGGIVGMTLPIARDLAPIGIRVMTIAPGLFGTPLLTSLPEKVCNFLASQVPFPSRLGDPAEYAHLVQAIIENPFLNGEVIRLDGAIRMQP
3-hydroxyacyl-CoA dehydrogenase type-2 (Homo sapiens), sequence (Q99714 whole entry, looked up): as above
Description: Assay Overview: NIH Molecular Libraries Screening Centers Network [MLSCN] NIH Chemical Genomics Center [NCGC] Structural Genomics Consortium [SGC] Grant Number: None HADH2: Hydroxyacyl-Coenzyme A dehydrogenase, type II, was supplied by researchers at the Structural Genomics Consortium, Oxford University lab (PI Udo Oppermann). The mitochondrial enzyme 17-hydroxysteroid dehydrogenase type 10 (HSD17-10) previously classified as type II hydroxyacyl-CoA dehydrogenase (HADH2) catalyzes the NAD+ dependent oxidation of a variety of substrates including acyl-CoAs, androgens and neurosteroids as well as bile acids(Shafqat N, Marschall HU, Filling C, et al. Biochemical Journal. 2003;376(Pt 1):49-60). The role in neurodegeneration by binding to amyloid-peptide led to its identification (Oppermann UC, et al FEBS Letters. 1999;451(3):238-242 and Yan SD, et al. Nature. 1997;389(6652):689-695), and mutations in its gene appear to be causative for 2-methyl-3-hydroxybutyryl-CoA dehydrogenase deficiency (Ofman R, et al. American Journal of Human Genetics. 2003;72(5):1300-1307). The enzyme was produced by E.coli fermentation as His-tagged recombinant for the purpose of X-ray structure determination, and had been mass-spectrometry characterized. Inhibition of HADH2 activity was screened by utilizing beta-hydroxybutyryl coenzyme A as an electron donor and NAD+ as an electron acceptor/cofactor. An increase in the fluorescence intensity due to conversion of NAD+ to NADH was used to measure the enzyme activity.
Assay Protocol: Buffer: 100 mM Tris-HCl pH 9.0, containing 0.01 % Tween-20. Reagents/Controls: Buffer in columns 3 and 4 as negative control (no enzyme). Substrate/cofactor solution: 1 mM NAD+ and 90 uM beta-hydroxybutyryl coenzyme A (Sigma-Aldrich, St. Louis, MO) final concentrations dispensed throughout the plate. Enzyme: 20 nM HADH2 final concentration in columns 1, 2, 5-48. Column 1 is neutral (100% activity). Column 2 contained titration of apomorphine (Sigma-Aldrich, A 4393, PubChem CID 2215, top concentration 500 uM, then 1:2 dilution in duplicate) Assay Steps: Three uL of enzyme were dispensed to 1536-well Greiner black solid bottom plates. Compounds and controls (23 nL) were transferred via Kalypsys PinTool. The plates were incubated for 15 min at room temperature, and then 1 uL of substrate/cofactor solution was added to start the reaction. The plates were immediately transferred to and read every 30 seconds for 4 min on ViewLux High-throughput CCD imager (Perkin-Elmer) using 360 nm excitation and 450 nm emission fluorescence protocol. The fluorescence intensity difference between the last and the first time points was used to compute reaction progress.
Further: nearly all actives have a fitted effect of over 60% in size.
Potency means the concentration at half of the fitted maximal effect.

SMILES	Potency	activity change, negative = inhibition
CCN(CC)c1ccc2oc(=O)c(C)nc2c1	3.98 µM (active)	–
O=C1OCCC=C1[C@@H](O)CCc1ccccc1	–	-6.14% [at 11.4 µM]
O=c1cc(-c2ccccc2)[nH]c2nc(Cl)ccc12	25.1 µM (active)	–
CCOC(=O)Cc1csc(NC(=O)Nc2ccccc2)n1	inactive	–
Fc1ccc(-c2ccc(-c3nn4c(-c5ccco5)nnc4s3)o2)cc1	inactive	–
C=CCOC(=O)COCCC(C)C	inactive	–
CN(C)CCCNC(=O)c1ccc2[nH]c3ccccc3c2c1	25.1 µM (active)	–
Cn1c(=O)c(-c2ccccc2)nc2cnc(N3CCNCC3)nc21	inactive	–
COC(=O)c1ccc2c(=O)n(CC3CCCO3)c(=S)[nH]c2c1 (stereo unspecified)	inactive	–
CCC[C@H]1C(=O)N2C(N(C)C)=Nc3ccc(C)cc3N2C1=O	inactive	–
CO/N=C\[C@@H](C)[C@H](OCc1ccccc1)C(C)C	–	2.33% [at 11.4 µM]
CCOc1ccc2[nH]c(=O)c(C(c3nnnn3CCOC)N3CCOCC3)cc2c1 (stereo unspecified)	25.1 µM (active)	–
CCOc1c(OC)cc(C2C(C#N)=C(N)Oc3n[nH]c(-c4ccncc4)c32)cc1OC (stereo unspecified)	10 µM (active)	–
CC(C)C1N=C2c3ccccc3N=C(SCC(=O)c3ccc(O)c(O)c3)N2C1=O (stereo unspecified)	inactive	–
Cc1ccnc(N)c1	inactive	–
COC(=O)[C@@]1(Cc2ccc(F)cc2)[C@@H]2[C@@H](CC(=O)[C@H]2CC(=O)C(=O)N2CCCC2)CN1C(=O)c1ccccc1	inactive	–
CCCOc1ccc(C2c3c(oc4cc(C)c(C)cc4c3=O)C(=O)N2CCCN2CCOCC2)cc1 (stereo unspecified)	inactive	–
CC(C)NC[C@H](O)c1ccc2ccccc2c1	inactive	–
Cc1c2c(nc3ccccc13)-c1cccc(=O)n1C2	inactive	–
C=CC(=O)c1ccc2ccccc2c1	20 µM (active)	–
O=C(CN1C(=O)CCS(=O)(=O)c2ccccc21)NCc1ccc(F)cc1	inactive	–
COC(=O)[C@@]1(Cc2ccc(F)cc2)[C@H]2c3cc(C(=O)N4CCCC4)n(Cc4ccc(OC(F)(F)F)cc4)c3C[C@H]2CN1C(=O)c1ccccc1	inactive	–
O=C(COC(=O)c1ccc(Oc2ccccc2)cc1)Nc1nnc(-c2ccccc2)o1	inactive	–
CCS(=O)(=O)N(C)[C@@H]1c2cc(C#N)ccc2OC(C)(C)[C@H]1O	inactive	–

SMILES	Potency	activity change, negative = inhibition
Cc1cccn2c(=O)c3cc(C#N)c(=O)n(CCCN4CCOCC4)c3nc12	31.6 µM (active)	–
C/C(CCN1CCCCc2nc(C)c(C)cc21)=N\O[C@@H](C)c1cn([C@@H]2COC[C@@H]2O)nn1	–	-2.51% [at 11.4 µM]
CN1C(=O)c2ccc(NC(=O)C3CCCCC3)cc2C1=O	inactive	–
Fc1ccc(-c2nnc(CSc3nnc(-c4ccc5c(c4)OCO5)o3)o2)cc1	inactive	–
c1coc(-c2nc3nc4ccccc4n3nc2-c2ccco2)c1	inactive	–
Cc1ccc(OCCCC(=O)N2CCOCC2)c(C)c1	inactive	–
COc1cccc(-c2nc(Nc3ccncc3)c3ccccc3n2)c1	inactive	–
CC(C)[C@@H](OCc1ccccc1)[C@H](C)/C=N\OC[C@@H](C)[C@H](OCc1ccccc1)C(C)C	–	1.49% [at 11.4 µM]
CCCn1c(-c2ccc(F)cc2)nc2c(NC3CCN(Cc4ccccc4)C3)nc(C)nc21 (stereo unspecified)	inactive	–
COC(=O)C1=C(C)N(Cc2ccccc2)C2=C3C(=O)N(c4ccccc4)C(=O)C3[C@@](O)(C(=O)OC)C(=O)N2C1c1ccccc1 (stereo partly specified)	–	10.1% [at 11.4 µM] and 2.48% [at 11.4 µM]
C[C@]12C=CC(=O)C=C1CC[C@@H]1[C@@H]2C(=O)C[C@@]2(C)[C@H]1CC[C@]2(O)C(=O)CO	inactive	–
O=C(c1ccccc1)N1CCN(C(=O)N2CCCCC2)CC1	inactive	–
CN(C)CCSS(=O)(=O)O	–	9.41% [at 11.4 µM]
O=C1C(c2ccccn2)=[N+]([O-])c2ccccc21	inactive	–
COC(=O)[C@@]1(Cc2ccccc2)[C@H]2c3cc(C(=O)N4CCCC4)n(Cc4ccc(C)o4)c3C[C@H]2CN1C(=O)c1ccccc1	inactive	–
O=C1C[C@@H](O)[C@@H](O)[C@H]2[C@@H]3C(=O)N(Cc4ccc5c(c4)OCO5)C(=O)[C@@H]3CC[C@H]12	–	-4.62% [at 11.4 µM] and -11.5% [at 11.4 µM]
CN1CCN(CC(=O)C23CC4CC(CC(C4)C2)C3)CC1	inactive	–
C#CCC(C(=O)OC)(C(=O)OC)C(C[N+](=O)[O-])c1ccccc1 (stereo unspecified)	–	1.44% [at 11.4 µM]
O=C(Cn1c(=O)sc2ccccc21)Nc1nc2c(s1)CCCC2	inactive	–
COc1cccc(-c2nn(C)c3sc(C(=O)N4CCN(c5ccccc5)CC4)cc23)c1	inactive	–
N#Cc1ccc(CN2CCCC3(CCN(C(=O)c4ccco4)CC3)C2)cc1	inactive	–
CC(NCCO)C(=O)C12CC3CC(CC(C3)C1)C2 (stereo unspecified)	31.6 µM (active)	–
CO[C@@H]1/C=C\O[C@]2(C)Oc3c(C)c(O)c4c(O)c(c(CN(C)C)c(O)c4c3C2=O)NC(=O)/C(C)=C\C=C[C@@H](C)[C@@H](O)[C@H](C)[C@@H](O)[C@H](C)[C@H](OC(C)=O)[C@@H]1C	–	-4.82% [at 11.4 µM]
N=C(CC(=O)Nc1ccccn1)c1ccccc1	–	6.89% [at 11.4 µM]

SMILES	Potency	activity change, negative = inhibition
CCCN1C2=C(C(=O)CCC2)C(c2ccc(O)c(Br)c2)C2=C1CCCC2=O	15.8 µM (active)	–
O=C1CC(c2cccc(Br)c2)C2=C(CCCC2=O)N1 (stereo unspecified)	inactive	–
Cc1cccc(-n2c(N)cc(=O)nc2SC(C)C(=O)NC2CCCCC2)c1 (stereo unspecified)	inactive	–
CC1CCN(C(=O)CSc2ccc3nnc(-c4cccc(F)c4)n3n2)CC1	inactive	–
N#Cc1cc2[nH]c(=O)c(=O)[nH]c2cc1[N+](=O)[O-]	inactive	–
O=C(CNCCO)NC12CC3CC(CC(C3)C1)C2	inactive	–
O=C(CN1CCOCC1)Nc1cc(Cl)ccc1Cl	inactive	–
C[N+](C)(C)CCCCCNCC12CC3CC(CC(C3)C1)C2	inactive	–
CCOC(=O)NCc1ccc2c(c1)OCO2	inactive	–
C=CC(=C)CCC=C(C)C	inactive	–
C[C@@H](C(=O)Nc1ccc2ccccc2c1)[C@@H]1C[C@@]1(C)[C@@H](NC(=O)c1cccnc1)c1ccccc1	inactive	–
CO[C@H]1COC(=O)CCC[C@@H](C)[C@H](OC)COC(=O)[C@@H](C)NC(=O)C/C=C\[C@@H]1C	–	7.05% [at 11.4 µM]
CCCCc1cc(=O)oc2cc(C)cc(OCc3nn[nH]n3)c12	25.1 µM (active)	–
CCC(=O)Nc1sc(C(=O)N2CCCCC2)c(C)c1C#N	inactive	–
CCOC(=O)c1cc2n(c1N)-c1ccccc1C2=O	inactive	–
Cc1ccc(NC(=O)c2cccc(N(C)C)c2)cc1NC(=O)c1ccc(O)cc1	inactive	–
c1ccc(CSc2nnc(-c3ccco3)n2Cc2ccccc2)cc1	inactive	–
Cc1nc2cnc(N3CCNCC3)nc2n(Cc2ccc(F)cc2)c1=O	inactive	–
O=C1C(c2[nH]c3ccccc3c2O)=Nc2ccccc21	inactive	–
CCN1C(=O)/C(=C2/Sc3ccccc3N2CCCS(=O)(=O)O)SC1=S	20 µM (active)	–
CC(=O)N1CCC2(CC1)CCN(c1ccncc1)CC2	inactive	–
CCCCC[C@H](O)CCCC(=O)O	inactive	–
CN1CCC2(CC1)CCN(S(=O)(=O)c1ccccc1)CC2	inactive	–
O=C(CS(=O)(=O)Cc1ccccc1)NCC1CCCO1 (stereo unspecified)	inactive	–

SMILES	Potency	activity change, negative = inhibition
COc1cccc(Cn2c(=O)c(-c3ccccc3)nc3cnc(OC)nc32)c1	inactive	–
COC(=O)C1=CN(C)C=C(C(=O)OC)C1c1ccc(Cl)cc1Cl	inactive	–
CCOC(=O)N/N=C1/C[C@@H](O)[C@@H](O)[C@@H]2[C@@H]3C(=O)N(CC)C(=O)[C@H]3CC[C@H]12	–	11.3% [at 11.4 µM]
O=C(CSc1nnc(-c2ccc(NS(=O)(=O)c3ccccc3)cc2)o1)NCC1CCCO1 (stereo unspecified)	inactive	–
C[C@@H](c1ccccc1)N1C(=O)[C@H]2[C@H]3[C@H](O)[C@H](O)C/C(=N/OC[C@@H](O)COCc4ccco4)[C@@H]3CC[C@@H]2C1=O	–	7.28% [at 11.4 µM]
O=C(Nc1nc(-c2ccc3c(c2)OCO3)cs1)c1ccncc1	inactive	–
O=C(Cn1ccc(=O)[nH]c1=O)Nc1ccc(C(=O)O)c(O)c1	–	-10.7% [at 11.4 µM]
O=c1c2cc3c(=O)n(CC4CCCO4)c(=O)c3cc2c(=O)n1CC1CCCO1 (stereo unspecified)	inactive	–
O=C(c1ccc(F)cc1)C1CCN(CCCCc2ccccc2)CC1	inactive	–
Cc1nc2c(c(=O)n1Cc1ccco1)c1nc3ccccc3nc1n2Cc1ccccc1	25.1 µM (active)	–
O=C(Oc1ccc2c(c1)CN(Cc1ccccc1)CO2)c1ccccc1	–	-11.9% [at 11.4 µM]
CN1CCN2c3ccccc3Cc3ccccc3[C@@H]2C1	inactive	–
Cc1cccc(-n2ncc3c(N4CCc5ccccc54)ncnc32)c1	3.16 µM (active)	–
Nc1ccc(-c2nnc(-c3ccc(-c4ccccc4)cc3)o2)cc1	31.6 µM (active)	–
CCNCCCNCCCNCCCNCC	inactive	–
c1ccc2c(Nc3ccncc3)nc(-c3ccoc3)nc2c1	inactive	–
O=C(O)c1ccc(Cl)c(S(=O)(=O)Nc2ccccc2Cl)c1	inactive	–
COC(=O)N1CCC[C@@]2(CCN(C(=O)NC(C)C)C2)C1	inactive	–
COc1ccc(-c2cc3ccc(OCc4nn[nH]n4)cc3oc2=O)cc1	3.16 µM (active)	–
c1ccc(-c2cn3cccnc3n2)cc1	12.6 µM (active)	–
CN1CCCc2cc(C#N)c(=O)[nH]c21	3.16 µM (active)	–
O=C(O)c1nccnc1C(=O)Nc1ccc(Br)cn1	inactive	–
Nc1ccc2c3c(cccc13)C(=O)NC2=O	inactive	–
CCN(Cc1ccncc1)C(=O)[C@@H](CO)c1ccccc1	inactive	–
